Test results from the supplement of paper PMC6089552.
Screen size: about 3,200 compounds; about 300 (9.4%) showed activity. The entries come from a sample that favours actives as a whole.

Test system: A673/TR/shEF
Assay: cell viability (LOESS-normalised, relative to median of negative controls) (log2 ratio); higher = more viable cells (less compound effect), active = hit call of the paper (over 3 MAD below the median)
Conditions: treatment time: 72 h
Method in brief: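 A673/TR/shEF Ewing sarcoma cells were plated at 1,500 per well in 384-well plates and cultured with or without doxycycline, added 24 h before compounds, to induce EWS-FLI1 shRNA knockdown. Library compounds at two or more concentrations, alongside DMSO controls, were applied for three days. Cell viability was measured by CellTiter-Glo luminescence on an Envision reader. Readings were LOESS-corrected per plate, divided by the median of negative controls and log2-transformed, and hits were wells lying at least three median absolute deviations from the median of all screened wells.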

[1] = 0.25 µM, library screen: screen1, EWS-FLI1 expression: high (no doxycycline)
[2] = 0.25 µM, library screen: screen1, EWS-FLI1 expression: low (doxycycline-induced shRNA knockdown)
[3] = 2.5 µM, library screen: screen1, EWS-FLI1 expression: high (no doxycycline)
[4] = 2.5 µM, library screen: screen1, EWS-FLI1 expression: low (doxycycline-induced shRNA knockdown)
[5] = 0.103 µM, library screen: screen3, EWS-FLI1 expression: high (no doxycycline)
[6] = 0.103 µM, library screen: screen3, EWS-FLI1 expression: low (doxycycline-induced shRNA knockdown)
[7] = 0.308 µM, library screen: screen3, EWS-FLI1 expression: high (no doxycycline)
[8] = 0.308 µM, library screen: screen3, EWS-FLI1 expression: low (doxycycline-induced shRNA knockdown)
[9] = 0.926 µM, library screen: screen3, EWS-FLI1 expression: high (no doxycycline)
[10] = 0.926 µM, library screen: screen3, EWS-FLI1 expression: low (doxycycline-induced shRNA knockdown)
[11] = 2.8 µM, library screen: screen3, EWS-FLI1 expression: high (no doxycycline)
[12] = 2.8 µM, library screen: screen3, EWS-FLI1 expression: low (doxycycline-induced shRNA knockdown)
[13] = 8.3 µM, library screen: screen3, EWS-FLI1 expression: high (no doxycycline)
[14] = 8.3 µM, library screen: screen3, EWS-FLI1 expression: low (doxycycline-induced shRNA knockdown)
[15] = 25 µM, library screen: screen3, EWS-FLI1 expression: high (no doxycycline)
[16] = 25 µM, library screen: screen3, EWS-FLI1 expression: low (doxycycline-induced shRNA knockdown)
[17] = 0.25 µM, library screen: screen2, EWS-FLI1 expression: high (no doxycycline)
[18] = 0.25 µM, library screen: screen2, EWS-FLI1 expression: low (doxycycline-induced shRNA knockdown)
[19] = 2.5 µM, library screen: screen2, EWS-FLI1 expression: high (no doxycycline)
[20] = 2.5 µM, library screen: screen2, EWS-FLI1 expression: low (doxycycline-induced shRNA knockdown)

Measured: cell viability (log2)

COc1ccc2c(c1)OC[C@@H](Cc1ccc(OC)c(OC)c1)[C@@H]2O
inactive: [1] 0.137 | [2] -0.0181 | [3] 0.209 | [4] 0.0843

Oc1cc(O)c2c(c1)O[C@H](c1cc(O)c(O)c(O)c1)[C@H](O)[C@H]2c1c(O)cc(O)c2c1O[C@H](c1cc(O)c(O)c(O)c1)[C@H](O)[C@H]2c1c(O)cc(O)c2c1O[C@H](c1cc(O)c(O)c(O)c1)[C@H](O)C2
inactive: [1] -0.0224 | [2] 0.066 | [3] 0.107 | [4] 0.0716

OC[C@H]1O[C@@H](O[C@H]2[C@H](O)[C@@H](O)C(O)O[C@@H]2CO)[C@H](O)[C@@H](O)[C@@H]1O (stereo partly drawn)
inactive: [1] -0.0294 | [2] 0.0659 | [3] 0.116 | [4] 0.0995

CC(C)(C)C(=O)OCOP(=O)(COCCn1cnc2c(N)ncnc21)OCOC(=O)C(C)(C)C
active: [11] -0.371 | [13] -0.686 | [15] -1.44 | [16] -0.304
inactive: [5] -0.0455 | [6] 0.0657 | [7] -0.0326 | [8] 0.0345 | [9] -0.105 | [10] -0.0287 | [12] -0.0209 | [14] -0.0516

C[C@H](Cn1cnc2c(N)ncnc21)OCP(=O)(O)O
inactive: [5] 0.0857 | [6] 0.09 | [17] 0.128 | [18] 0.113 | [7] 0.00908 | [8] 0.0155 | [9] 0.0338 | [10] 0.0939 | [19] 0.189 | [20] 0.0365 | [11] 0.0533 | [12] 0.0269 | [13] -0.0007 | [14] 0.0852 | [15] 0.0436 | [16] 0.126

Nc1ncnc2c1ncn2[C@@H]1O[C@H](COP(=O)(O)O)[C@@H](O)[C@H]1O
inactive: [1] 0.101 | [2] -0.0633 | [3] 0.171 | [4] 0.117

CC1CCC(O)C/C1=C/C=C1\CCCC2(C)C1CCC2C(C)/C=C/C(C)C(C)C (stereo not drawn)
inactive: [1] 0.0469 | [2] 0.0169 | [3] 0.0774 | [4] 0.0401

COc1cc(C2NC(=O)NC(C)=C2C(=O)Nc2cccc(Cl)c2)cc(OC)c1OC (stereo not drawn)
inactive: [1] 0.0796 | [2] 0.0843 | [3] 0.0754 | [4] -0.0585

O[Si](CCCN1CCCCC1)(c1ccc(F)cc1)C1CCCCC1 (stereo not drawn)
inactive: [17] 0.132 | [18] 0.0854 | [19] 0.109 | [20] 0.178

Cc1c(NC(=O)Nc2ccc3ccccc3c2)c(=O)n(-c2ccccc2)n1C
inactive: [1] 0.0897 | [2] 0.113 | [3] 0.056 | [4] 0.16

O=C(c1ccc(F)cc1)C1CCN(CCn2c(=O)[nH]c3ccccc3c2=O)CC1
active: [17] -0.282 | [18] -0.245 | [19] -2.12 | [20] -2.83

CC1(C)C(=O)N(CCN2CCC(C(=O)c3ccc(F)cc3)CC2)c2ccccc21
inactive: [5] -0.034 | [6] 0.0315 | [17] 0.081 | [18] 0.0775 | [7] 0.05 | [8] 0.0455 | [9] 0.00913 | [10] 0.0245 | [19] 0.0771 | [20] 0.0581 | [11] -0.0171 | [12] 0.0924 | [13] -0.00458 | [14] 0.0164 | [15] 0.0894 | [16] 0.0236

Cc1nc2ccccn2c(=O)c1CCN1CCC(C(=O)c2ccc(F)cc2)CC1
inactive: [1] 0.119 | [2] 0.184 | [17] 0.229 | [18] 0.127 | [3] 0.124 | [4] 0.101 | [19] 0.243 | [20] 0.107

COc1ccc2c(c1)CC[C@@H]1[C@@H]2CC[C@]2(C)[C@@H](NCCCCCCN3C(=O)CCC3=O)CC[C@@H]12
inactive: [17] 0.149 | [18] 0.104 | [19] 0.246 | [20] 0.108

COc1cccc2c(C)cc(=O)[nH]c12
inactive: [1] 0.0638 | [2] 0.0801 | [3] 0.144 | [4] 0.0702

C[C@@H]1CCC2[C@@H](C)[C@@H](O)O[C@@H]3OC4(C)CC[C@@H]1[C@@]23OO4 (stereo partly drawn)
inactive: [1] 0.104 | [2] 0.00583 | [3] 0.029 | [4] -0.122

CN(C)c1ccc(C=C2SC(=S)N(c3ccc(F)cc3)C2=O)cc1
inactive: [1] 0.0645 | [2] 0.154 | [3] 0.09 | [4] 0.192

C=CC(C)(C)c1c2c(c(O)c3c(=O)c4ccc(O)c(O)c4oc13)C=CC(C)(C)O2
inactive: [1] -0.0194 | [2] 0.182 | [3] -0.0746 | [4] 0.15
